Results filed as inconclusive are left out. Active and inactive are the calls of the source. The calls were made as follows: active = hit-call score of the fitted dose curve at least 0.9, where 1 is the maximum; inconclusive = response in the unintended direction; inactive = score below 0.9.
Experiments:
[1] = TOX21_p53_BLA_p3_viability: Viability Assessment in the Tox21 HCT-116 p53 Agonism Beta-lactamase Assay, Phase 3 (AID 2283593);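 also: cells exposed to compound for 16 h before reading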
Outline: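 HCT116 cells, 4000/well, dosed 5 h after plating by pin transfer (217-fold dilution from DMSO stock) and incubated 16 h at 37C, 5% CO2. Viability read as ATP luminescence with CellTiter-Glo after 30 min at room temperature.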

[2] = TOX21_p53_BLA_p4_viability: Viability Assessment in the Tox21 HCT-116 p53 Agonism Beta-lactamase Assay, Phase 4 (AID 2283597);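 also: hits lower the luminescence signal meaning cytotoxicity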
Outline: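 Luminescent ATP readout (CellTiter-Glo, 30 min, room temperature) in the same wells as the p53 bla ratio. HCT116 cells were treated for 16 h at 37C with DMSO-dissolved compounds.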

[3] = TOX21_p53_BLA_p5_viability: Viability Assessment in the Tox21 HCT-116 p53 Agonism Beta-lactamase Assay, Phase 5 (AID 2283600)
Outline: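 Seeded cells (4000/well) settle 5 h before compound addition. Plates then incubate 16 h at 37C, receive FRET substrate for 2 h, and finally CellTiter-Glo, with luminescence measured after a 30 min room-temperature incubation.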

[4] = target: Cellular tumor antigen p53 (Homo sapiens) (UniProt P04637); assay: TOX21_p53_BLA_p4_ratio: Tox21 HCT-116 p53 Agonism Beta-lactamase Assay, Ratio, Phase 4 (AID 2283601)
Outline: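 HCT-116 p53 beta-lactamase reporter cells (4000/well) preincubated 5 h, then compound (217-fold dilution of DMSO stock) for 16 h at 37C. CCF4-AM substrate added 2 h at room temperature; 460/530 nm emission ratio fitted upward versus DMSO.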

[5] = target: Cellular tumor antigen p53 (Homo sapiens) (UniProt P04637); assay: TOX21_p53_BLA_p5_ratio: Tox21 HCT-116 p53 Agonism Beta-lactamase Assay, Ratio, Phase 5 (AID 2283599)
Outline: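 HCT-116 p53-bla cells (4000/well) plated 5 h, dosed with compound (217-fold DMSO dilution) for 16 h at 37 C; CCF4-AM substrate 2 h at room temperature. Activity is the 460/530 nm emission ratio (405 nm excitation), fitted in gain-of-signal direction versus DMSO.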

[6] = target: Cellular tumor antigen p53 (Homo sapiens) (UniProt P04637); assay: TOX21_p53_BLA_p3_ratio: Tox21 HCT-116 p53 Agonism Beta-lactamase Assay, Ratio, Phase 3 (AID 2283596)
Outline: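 HCT116 p53-bla cells (4000/well) given compound in DMSO (217-fold dilution) after 5 h, incubated 16 h at 37C. CCF4-AM substrate 2 h at room temperature; 460/530 nm emission ratio, gain fitted against DMSO.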

Measured: outcome

Sequence of Cellular tumor antigen p53 (Homo sapiens) (P04637 whole entry, looked up): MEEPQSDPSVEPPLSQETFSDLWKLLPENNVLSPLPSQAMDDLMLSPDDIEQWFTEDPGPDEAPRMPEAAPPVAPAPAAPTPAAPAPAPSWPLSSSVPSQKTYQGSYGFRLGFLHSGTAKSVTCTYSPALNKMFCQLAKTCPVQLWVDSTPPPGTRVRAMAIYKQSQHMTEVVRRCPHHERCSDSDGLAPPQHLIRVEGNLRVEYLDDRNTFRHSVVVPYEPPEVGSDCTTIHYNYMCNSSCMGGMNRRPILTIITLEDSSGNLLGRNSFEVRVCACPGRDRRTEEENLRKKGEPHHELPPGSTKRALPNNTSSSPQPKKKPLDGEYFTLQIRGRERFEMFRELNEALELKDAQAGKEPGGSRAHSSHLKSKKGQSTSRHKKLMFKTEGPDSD

CC(C)Cc1ccc([C@H](C)C(=O)O)cc1
inactive: [1] | [2] | [3]

CCC(=O)OC(OP(=O)(CCCCc1ccccc1)CC(=O)N1C[C@H](C2CCCCC2)C[C@H]1C(=O)O)C(C)C (stereo not given in full)
inactive: [1] | [2] | [3] | [4]

CCCCCCCCCCCC[N+](C)(C)CCCS(=O)(=O)[O-]
inactive: [1] | [2] | [5] | [4]

CN(C)CCCNCCCN
not listed: [2]
inactive: all other assays above

CCCCOC(=O)C(=O)OCCCC
not listed: [6]
inactive: all other assays above

CCOC(=O)Nc1ccc2c(c1)N(C(=O)CCN1CCOCC1)c1ccccc1S2
inactive: [1] | [5] | [3]

CCCCNc1c(C(=O)OCC)c(C)nc2c1cnn2CC
inactive: [1] | [2] | [3]

O=C1N=C2SCCN2C(=O)C1Cc1ccc(Cl)cc1 (stereo not given)
inactive: [1] | [2] | [3]

CC(C)(CCl)c1ccccc1
not listed: [6]
inactive: all other assays above

CC(=O)Nc1ccc(S(=O)(=O)Nc2cc(C)on2)cc1
inactive: [1] | [5] | [3]

CCNC(=O)[C@@H]1CCCN1C(=O)[C@H](CCCN=C(N)N)NC(=O)[C@H](CC(C)C)NC(=O)[C@@H](CC(C)C)NC(=O)[C@H](Cc1ccc(O)cc1)NC(=O)[C@H](CO)NC(=O)[C@H](Cc1c[nH]c2ccccc12)NC(=O)[C@H](Cc1cnc[nH]1)NC(=O)[C@@H]1CCC(=O)N1
inactive: [1] | [2] | [5]

COc1cc(C[C@@H]2NCCc3cc(O)c(O)cc32)cc(OC)c1OC
inactive: [1] | [6] | [3] | [4]
